# Compound activity from PubChem.
# TLR4-MyD88 inh: TLR4-MyD88 interaction inhibition. O00206. Cell-based TLR4-MyD88 binding inhibition assay. inhibition, % at 10 µM. 16,000 compounds, 0.06% hits. AID 811; in the data active = inhibition above about 45%
# S1P1 agonist: activates the human S1P1 receptor; 16,000 compounds, 1.5% hits; activation, % at 4.5 µM; S1P1 agonist cell-based reporter assay; in the data active = activation above about 80%
# KOR antag MB: antagonists of human kappa opioid receptor OPRK1, Maybridge library; P41145; OPRK1 cells, antagonist mode, fluorescence readout; inhibition, % at 9 µM; 16,000 compounds, 0.4% hits; AID 652031; in the data active = inhibition above about 50%
# Target sequence (P41145 whole entry, looked up): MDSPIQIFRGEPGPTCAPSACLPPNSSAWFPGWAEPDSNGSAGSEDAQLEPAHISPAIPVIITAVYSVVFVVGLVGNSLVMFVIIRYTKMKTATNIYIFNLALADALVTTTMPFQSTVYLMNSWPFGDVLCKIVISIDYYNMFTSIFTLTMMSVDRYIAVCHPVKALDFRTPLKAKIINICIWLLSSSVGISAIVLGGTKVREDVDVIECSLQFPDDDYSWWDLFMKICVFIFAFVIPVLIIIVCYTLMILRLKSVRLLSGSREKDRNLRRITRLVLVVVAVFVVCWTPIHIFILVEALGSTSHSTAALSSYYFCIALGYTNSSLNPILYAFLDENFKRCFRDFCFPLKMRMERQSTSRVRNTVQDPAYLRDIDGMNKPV
# rat GALR2 agon: GALR2 (rat) receptor agonism | activation, % at 10 µM | O08726 | 16,000 compounds, 0.5% hits | cell-based GALR2 agonist screen; in the data active = activation above about 15%
# Active calls of the source: *; x = no result given. A selection: hits, their analogues and other compounds. The true share with any hit is near 2.1%.
SMILES,TLR4-MyD88 inh,S1P1 agonist,KOR antag MB,rat GALR2 agon
N#CCSC1=CC(=O)CC(c2ccccc2)S1 (stereo unspecified),3.7,90.5*,-40.3,-0.5
Cn1cnc([N+](=O)[O-])c1Sc1ccc(C(F)(F)F)cn1,-3.8,2.3,21.3,34.6*
CCCCNc1ccc2c3c(cccc13)C(=O)N(CCCC)C2=O,55.2*,74.0,89.0*,-12.1
O=C(c1ccc2c(c1)CCC2)C1CCC1,x,-8.4,10.1,46.3*
C1=C(c2ccccc2)C2CC=C(c3ccccc3)C2C1 (stereo unspecified),11.1,4.5,-12.8,-8.8
CN1CCN(C(=O)Oc2ccccc2)CC1,-10.7,-3.7,23.4,-5.4
CCOC(=O)COc1ccccc1/C=C(\C#N)C(=O)c1ccc(Cl)cc1,-3.3,14.7,7.1,0.0
CC(C)(C)C(=O)OCc1nc(-c2ccc3c(c2)OCO3)cs1,11.3,92.2*,3.8,-6.2
Cc1noc(C)c1NC(=O)NC(=O)c1c(F)cccc1Cl,10.4,10.2,10.3,-4.9
CC1=NN(C)C(=O)/C1=N\OC(=O)c1ccc(OC(F)(F)F)cc1,5.4,3.1,2.8,0.1
COc1cc2c(cc1OC)CC(=O)OC2,10.0,80.7*,3.5,-4.9
O=[N+]([O-])c1ccc(N/N=C2\CCOc3ccc(F)cc32)cc1,-1.3,37.2,50.5*,1.3
Cc1ccc(NNC(=O)c2scc(S(=O)(=O)c3ccc(Cl)cc3)c2C)cc1,-8.9,6.9,-15.1,-1.6
Cc1nnsc1C(=O)NCc1ccc2c(c1)OCO2,4.1,-11.4,14.7,-2.8
N#CCOc1nc(-c2ccccc2)cc(-c2ccco2)c1C#N,-0.2,-49.9,-21.5,22.4*
Cn1nc(C(F)(F)F)c(-c2ccccc2)c1N1C(=O)C2C3C=CC(C3)C2C1=O (stereo unspecified),6.1,86.0*,-36.1,-6.5
CCOC(=O)/C(C#N)=C/Nc1cc(F)ccc1C,6.8,-7.5,4.4,-7.6
CCOC(=O)c1cc(C(=O)OC)c(C)nc1N1CCC(NC2CCCCC2O)CC1 (stereo unspecified),-6.1,-3.5,91.7*,-6.0
N#Cc1cccc(C#N)c1Oc1ccc(N)cc1,-0.2,0.9,94.1*,-6.4
CC(=O)C1C(=O)C=C(/C=C/c2ccccc2)CC1c1ccccc1 (stereo unspecified),-5.2,99.4*,18.9,-8.1
COC(=O)C1=CN2c3ccccc3SC2(C(=O)OC)C(C(=O)OC)=C1C(=O)OC (stereo unspecified),x,99.0*,-9.1,-5.5
Cc1ccc(C)c(N=Cc2cc(Br)ccc2O)c1,6.0,-2.9,5.8,11.6
COc1ccc(C(=O)Nc2cccnc2Oc2ccc(C(C)(C)C)cc2)cc1OC,-8.7,-45.0,0.3,-5.5
O=C1c2ccccc2N(Cc2ccccc2)C(=O)C1(Cl)Cl,-0.3,13.2,-65.8,-6.0
CCCc1c(OCCCOc2ccc3c(=O)c(-c4ccccc4)coc3c2)ccc(C(C)=O)c1O,12.1,95.4*,-1.8,-10.5
SMILES,TLR4-MyD88 inh,S1P1 agonist,KOR antag MB,rat GALR2 agon
Cc1nnc(Nc2cc(Cl)cc(Cl)c2)s1,2.7,1.6,18.4,-4.4
Oc1c(Cl)cc(Cl)cc1/C=N/NC(=S)NNc1ccccc1,4.7,53.7,10.6,-2.8
COc1cccc2c1OCC(C#N)=C2,-7.4,9.3,4.2,-6.8
O=C(NNc1c([N+](=O)[O-])cc(C(F)(F)F)cc1[N+](=O)[O-])c1ccccc1-n1cccc1,-2.6,108.9*,-39.2,-8.9
CC1CC(=O)Nc2ccccc2N1S(=O)(=O)c1ccc(F)cc1F (stereo unspecified),1.6,-1.1,0.7,-4.0
COc1ccc(OS(=O)(=O)c2sc(Br)cc2Br)cc1,-13.7,0.7,52.5*,-9.9
O=S(=O)(NCC1COc2ccccc2O1)c1cccc(C(F)(F)F)c1 (stereo unspecified),4.7,-10.6,-2.9,-5.5
CC(=O)Nc1cc([N+](=O)[O-])ccc1-n1cc(C)c(C(F)(F)F)n1,49.7*,-3.0,-0.3,-3.8
COc1ccc(-c2nc3cc4c(cc3o2)Oc2ccccc2N4)cc1,29.1,56.9,79.2*,5.1
CC(NC(=S)N/N=C/c1cc(Cl)cc(Cl)c1O)c1ccccc1 (stereo unspecified),-50.9,-16.9,-11.5,26.8*
CCC(=O)Nc1cc(F)ccc1C,-7.3,-20.8,9.9,-2.6
COc1ccc(Oc2ccc([N+](=O)[O-])cc2C2=N/C(=C/N(C)C)C(=O)O2)cc1,-0.8,-20.9,3.7,-3.7
N#C/C(=N\O)S(=O)(=O)c1ccccc1,-4.1,0.8,2.2,3.4
CCOC(=O)c1sc(-c2ccccc2)nc1C,16.0,97.1*,-11.3,0.1
Cc1cc(C)c2c(N)c(C(=O)Nc3nnc(-c4cccs4)s3)sc2n1,0.9,7.0,-3.7,-3.2
O=C(c1cnn(-c2ccc(Cl)cc2)c1C(F)(F)F)N1CCN(c2ncnc3ccsc23)CC1,5.9,97.3*,80.5*,-5.9
CSC(=NCc1cccs1)NC#N,-0.5,-7.7,-14.3,-6.1
CS(=O)(=O)/C(C#N)=C\c1ccc(Cl)s1,5.7,-4.7,57.3*,-5.0
